IL1B secr inh = inflammasome signaling inhibition, IL-1 beta readout; THP-1 LPS/ATP IL-1B secretion, AlphaLISA, 16 h; active compounds read low; activity change, % at 57.5 µM; 360,000 tested, 4.7% active; AID 743279; in the data active = activity change below about -50%; inconclusive = mostly about -30% to -49%
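THP-1 cells pretreated 1 hr with compounds (up to 57.5 uM final), then stimulated with LPS (250 ng/mL final) plus ATP (1.25 mM final); secreted IL-1B measured by AlphaLISA after 16 hr, decreased signal indicating inhibition.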
HT1080NT lethal = kills 2HG-producing HT-1080-NT fibrosarcoma cells; 360,000 tested, 1.6% active; Potency, µM (top dose mostly 46.1 µM), for the others: at the highest dose activity, negative = less viability, usual class: cytotoxic; HT-1080-NT fibrosarcoma viability, CellTiter-Glo ATP luminescence, 48 h; AID 686970;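 note: NT is the 2HG producing partner of a matched IDH1 knockdown line; potency is the fitted concentration of half-maximal effect; 0% = DMSO-treated cells and -100% = media-only wells without cells; nearly all actives have a fitted effect of over 55% in size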
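HT-1080-NT fibrosarcoma cells (2HG-overproducing), 750 cells/well in RPMI with 5% FBS, dosed after 2 h and incubated 48 h at 37C. CellTiter-Glo luminescence normalized to DMSO and no-cell wells; concentration-response curves fitted and classed.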
DT40 TDP1 no CPT = qHTS for Inhibitors of human tyrosyl-DNA phosphodiesterase 1 (TDP1): qHTS in cells in absence of CPT. 420,000 tested, 15% active. Potency, µM (series often up to 46.2 µM), inactives show top-dose activity change, negative = growth inhibition, hits mostly inhibitors. DT40 Tdp1-/- hTDP1 cells, no CPT, ATP luminescence, 48 h; note: potency is the fitted concentration of half-maximal effect; nearly all actives have a fitted effect of over 55% in size
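No-CPT arm: Tdp1-/-;hTDP1 DT40 cells (400/well) plus compounds, incubated ≥48 hr at 37 °C. Readout CellTiter-Glo luminescence.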
uPA surface inh = cell surface uPA generation inhibition; cell surface uPA generation assay, qHTS; Potency, µM (doses to about 38.3 µM), for inactives: at the top dose activity change, negative = inhibition, hits mostly inhibitors; 330,000 tested, 0.31% active; AID 540303; active = well fitted inhibition curve with a large enough effect; inconclusive = small, poorly fitted or top-dose-only effect; inactive = no such curve, though single readings can be large or run the other way; tested in mouse RAW 264.7 cells; note: potency is the fitted concentration of half-maximal effect; nearly all actives have a fitted effect of over 55% in size
DT40 TDP1 CPT = growth inhibition of DT40 Tdp1-/-;hTDP1 cells with camptothecin (screen for TDP1 inhibitors); chicken DT40 Tdp1-/-;hTDP1 cells + 20 nM CPT, ATP luminescence, 48 h; Potency, µM (top dose mostly 46.2 µM), for inactives: at the top dose activity change, negative = growth inhibition, usual class: inhibitors; 420,000 tested, 12% active; AID 686979; note: potency is the fitted concentration of half-maximal effect; nearly all actives have a fitted effect of over 55% in size
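Chicken DT40 Tdp1-/- cells complemented with human TDP1, 400 cells/well, exposed to compounds plus 20 nM camptothecin for at least 48 h at 37 C; viability read as ATP content by CellTiter-Glo luminescence.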
HT1080 IDH1KD tx = toxicity to HT-1080 IDH1 knockdown cells (counter line). Potency, µM (series often up to 46.1 µM), without a hit: top-dose activity, negative = toxicity, hits mostly cytotoxic. 360,000 tested, 2% active. HT-1080 IDH1 knockdown viability, ATP luminescence, 48 h;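 note: potency is the fitted concentration of half-maximal effect; 0% = DMSO wells and -100% = cell-free medium wells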
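Knockdown cells (IDH1KD HT-1080) received compounds 2 h after plating at 750 cells/well and were kept 48 h at 37 °C in 5% FBS RPMI. A CellTiter-Glo luminescence read gave % activity for curve fitting.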
Starred values were filed as active, the others as inactive; u = inconclusive; x = not tested or not shown. An excerpt weighted towards active compounds, which were near 19% of everything screened. Unless noted, calls come from the whole dose curve; as a rule, active = well fitted curve in the direction sought with a large enough effect; inconclusive = small, poorly fitted or top-dose-only effect, or another doubt; inactive = no such curve, though single readings can be large; an effect the other way counts as inactive or inconclusive. Unless noted, % is set by controls: 0 for no effect and ±100 for the full control effect.

SMILES	IL1B secr inh	HT1080NT lethal	DT40 TDP1 no CPT	uPA surface inh	DT40 TDP1 CPT	HT1080 IDH1KD tx
COc1ccccc1Nc1nc(Cl)nc(Nc2ccccc2OC)n1	0	-16%	u	2%	0%	-30%
C=CCn1ccc(O)c(Cc2ccc(Cl)cc2)c1=O	30	18%	19%	0%	-17%	7%
S=C(Nc1ccccc1Cl)N(Cc1ccccc1)Cc1cccnc1	-25	1%	16µM*	-3%	14%	-4%
Cc1c(C(=O)N2CCCCC2)c(S(=O)(=O)NCCc2ccc(Cl)cc2)c(C)n1C	-1	10%	21µM*	9%	u	0%
Cc1ccc(S(=O)(=O)N2[C@@H](CO)CO[C@H]2CC(=O)c2ccc(F)cc2)cc1	-6	1%	-8%	x	4%	-1%
Cn1cnc2c1c(=O)n(Cc1cccc(Cl)c1)c(=O)n2C	13	-14%	-29%	4%	11%	1%
N#Cc1ccccc1OCCCN1CCC(C(O)(c2ccccc2)c2ccccc2)CC1	u	u	u	x	18µM*	u
Cc1nn(-c2ccccc2)nc1C(=O)Nc1nnc(C(F)(F)F)s1	x	-24%	u	6%	u	-4%
N#CC1C(C#N)N2CCCN2C1c1ccc(Cl)cc1 (configuration not stated)	20	17%	7.3µM*	-2%	8.2µM*	20%
COc1ccc(-n2c(-c3ccc(Br)cc3)c[n+]3c2CCC3)cc1	-67*	u	4.6µM*	-9%	18µM*	u
COc1ccc(CCN(C)C(=O)c2cc(S(=O)(=O)N3CCCCC3)ccc2Cl)cc1OC	6	-5%	23µM*	-8%	u	-3%
Cc1ccc2c(c1)CN(CCNC(=O)c1n[nH]c3c1CCCC3)CC(C)O2 (configuration not stated)	x	x	-13%	x	u	x
C#CCOCCOCCOCCNc1nc(N2CCOCC2)nc(N2CCN(C(=O)CCCCCCCCCCNC(=O)Cn3cc(CCCCCN)nn3)CC2)n1	-28	3%	-17%	-10%	1%	-3%
Cc1cccn2c(=O)c3cc(C(=O)NC4CCCC4)c(=N)n(CCc4ccccc4)c3nc12	28	11%	3.7µM*	-2%	2.9µM*	3%
COc1ccc(C(=O)N2CCC3(CCCN(Cc4ccncc4)C3)CC2)cc1	x	x	u	x	-6%	x
CCOC(=O)C1=CN(Cc2cccc(F)c2)S(=O)(=O)NC1c1ccc(F)c(Cl)c1 (configuration not stated)	0	26µM*	u	9%	u	u
COC(=O)N1CCC2(CC1)CN(c1ccc(-c3ccccc3)cc1)C2	x	x	-23%	x	6%	x
COc1ccccc1-n1nnnc1SC(C)C(=O)NC1CCCC1 (configuration not stated)	1	-10%	-9%	-19%	-2%	-1%
O=C(Nc1ccc(OC(F)F)cc1)Nc1cccc(C(F)(F)F)c1	-80*	u	4.6µM*	-11%	3.7µM*	u
CC(Sc1ccc(S(=O)(=O)N2CCOCC2)cn1)c1ccccc1Cl (configuration not stated)	-3	-17%	29µM*	8%	u	-12%
C#CCCCCCCCCCCCc1ccco1	x	x	u	x	6%	x
O=C(c1ccccc1Cl)N1CCNCC1	7	6%	0%	7%	4%	11%
Cc1ccc(CNC(=O)C2CCN(S(=O)(=O)c3cc(-c4noc(C)n4)ccc3C)CC2)cc1	x	x	2.6µM*	x	4.6µM*	x
COc1ccc(-c2noc(-c3ccc(NC4CCCC4)c([N+](=O)[O-])c3)n2)cc1OC	x	x	-5%	x	1%	x
CCN(Cc1ccncc1)C(=O)CSc1ccc2ccccc2c1	26	-1%	u	1%	u	-10%
SMILES	IL1B secr inh	HT1080NT lethal	DT40 TDP1 no CPT	uPA surface inh	DT40 TDP1 CPT	HT1080 IDH1KD tx
O=C1CCCN1c1ccc(S(=O)(=O)Nc2ccc3c(c2)OCCO3)cc1	-10	5µM*	2.9µM*	u	3.3µM*	u
COc1ccccc1OCCCOc1cccc(/C=C2\SC(=O)NC2=O)c1	21	u	u	-3%	u	u
CCn1cc(S(=O)(=O)c2ccc(OC)cc2)c(=O)c2cc(F)c(N3CCC(C)CC3)cc21	x	x	26µM*	x	u	x
CC(C)(C)OC(=O)N1CCC[C@H]1C(=O)O	9	15%	-3%	14%	1%	8%
COc1ccc(N2CCN(C(c3cccs3)C(C)NS(=O)(=O)c3ccccc3)CC2)cc1 (configuration not stated)	-4	4%	13µM*	-8%	21µM*	-10%
Cc1ccc(-n2c(C)cc(/C=N/NC(=O)c3ccncc3)c2C)cc1C	-10	-18%	u	-2%	u	-7%
COc1ccc(NC(C)=O)cc1S(=O)(=O)Nc1ccc(OCc2ccccc2)cc1	10	-20%	15µM*	-2%	16µM*	-20%
Cc1ccc(CN(Cc2ccco2)C(=S)NCC(=O)NCc2cccnc2)cc1	-7	-1%	u	-6%	-1%	0%
O=C(c1ccccc1)N1CCN(C(=O)C23CC4CC(CC(C4)C2)C3)CC1	-27	12%	u	-5%	-18%	8%
O=C(COc1ccc(Cl)cc1)Nc1ccc2[nH]ncc2c1	-10	10%	21µM*	0%	u	17%
CCOC(=O)N1CCC(Nc2c(N3CCN(c4cc(Cl)ccc4C)CC3)c(=O)c2=O)CC1	-11	0%	u	-16%	u	-9%
O=C1N[C@@H](c2ccccc2)COC(=O)[C@@H](Cc2ccc(F)cc2)CC/C=C/C[C@H]1CC(=O)N(CCO)Cc1ccccc1	u	u	9.2µM*	u	12µM*	u
Cc1cnccc1CNC(=O)CC1C(=O)NCCN1CC(C)(C)C (configuration not stated)	31	15%	-1%	-1%	-17%	16%
Nc1nc2cc3c(cc2cc1C(=O)NCc1ccc(F)cc1)OCO3	22	u	4.1µM*	x	16µM*	u
Cc1ccccc1OCC(=O)Nc1ccc(Cc2ccncc2)cc1	-77*	-18%	u	-15%	u	-18%
CCn1c(-c2ccccc2F)nc2cc(C(=O)N3CCCC(CO)C3)cc(NC(C)=O)c21 (configuration not stated)	x	x	9%	x	1%	x
